Screens as filed in PubChem BioAssay.
MEKK3 PB1 HTS = modulators of MEKK3-MEK5 PB1 binding, primary screen, biochemical, wildtype MEKK3, multiplex bead flow cytometry, Alexa488-MEK5; binding response (% of control), % at 10 µM; bead-based flow cytometry, Alexa488-MEK5 binding to MEKK3; actives lie on both sides; 0 = blocked by unlabeled MEK5, 100 = vehicle; hit rate 1.4% among 290,000; AID 1529, 2009; Mitogen-activated protein kinase kinase kinase 3 (Homo sapiens), Q99759;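 active = binding response more than 3 SD above or below the average of its plate-row segment, actives on both sides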;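 also: Alexa488 bead fluorescence after subtracting the streptavidin-only scavenger bead signal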
MEKK2 mut-MEK5 = MEK5 binding signal on mutant MEKK2 PB1, primary screen, biochemical, multiplex bead flow cytometry, Alexa488-MEK5; Alexa488-MEK5 binding to MEKK2 mutant; percent response, % at 10 µM; hit rate 0.35% among 290,000; in the data active = percent response above about 24%, passing the limit was not always enough
MEKK2 WT-MEK5 = modulators of MEK5 binding to wildtype MEKK2, primary screen, biochemical, multiplex bead flow cytometry, Alexa488-MEK5 | Mitogen-activated protein kinase kinase kinase 2 (Homo sapiens), Q9Y2U5 | Alexa488-MEK5 binding to MEKK2 WT; actives lie on both sides | binding response (% of control), % at 10 µM | hit rate 1.1% among 290,000 | AID 1531, 2009; in the data active = binding response below about 67% or above about 130%
UBC13 inh = UBC13 polyubiquitin chain formation inhibitors, primary screen, biochemical, TR-FRET, uHTS. inhibition, % at 20 µM. hit rate 0.47% among 330,000; in the data active = inhibition above about 45%, passing the limit was not always enough
Target sequence (P61088 whole entry, looked up): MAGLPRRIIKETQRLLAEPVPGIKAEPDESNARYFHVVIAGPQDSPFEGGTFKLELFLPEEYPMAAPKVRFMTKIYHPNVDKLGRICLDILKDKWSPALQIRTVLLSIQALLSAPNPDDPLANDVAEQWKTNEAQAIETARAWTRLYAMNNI
Rce1 inhib = yeast Rce1p protease inhibitors, primary screen, biochemical, fluorescence, cell-free homogeneous | CAAX prenyl protease 2 (Saccharomyces cerevisiae (strain ATCC 204508 / S288c)), Q03530 | yeast membranes, quenched prenylated peptide cleavage fluorescence | calls only | hit rate 0.27% among 290,000;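 active = fall in fluorescence gain of 50% or more versus controls, with final raw signal at or below 3038400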;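 also: plate controls were neutral control wells for no effect and wells lacking membranes for full effect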
Target sequence (Q03530 whole entry, looked up): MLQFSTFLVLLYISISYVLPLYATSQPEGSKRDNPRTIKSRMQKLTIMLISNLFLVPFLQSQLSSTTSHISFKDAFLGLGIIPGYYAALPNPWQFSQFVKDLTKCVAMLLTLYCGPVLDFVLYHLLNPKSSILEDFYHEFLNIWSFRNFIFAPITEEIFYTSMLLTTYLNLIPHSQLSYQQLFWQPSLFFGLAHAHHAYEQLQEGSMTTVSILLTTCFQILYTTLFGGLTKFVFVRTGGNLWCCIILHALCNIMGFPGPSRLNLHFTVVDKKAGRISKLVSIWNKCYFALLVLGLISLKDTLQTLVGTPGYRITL
MEKK2wt confirm = modulators of MEK5 binding to wildtype MEKK2, confirmation, biochemical, single concentration, multiplex bead flow cytometry; shares compounds with MEKK3 PB1 HTS; Alexa488-MEK5 binding to MEKK2 WT; actives lie on both sides; binding response (% of control), % at 10 µM; hit rate 2.4% among 5,900; AID 1892, 2009; in the data active = binding response below about 16% or above about 210%; inactive = in between
MEKK2mut-MEK5 = mutant MEKK2 PB1-MEK5 binding signal retest – biochemical, single concentration, multiplex bead flow cytometry, confirmation | shares compounds with MEKK3 PB1 HTS | Alexa488-MEK5 binding to MEKK2 mutant | percent response, % at 10 µM | hit rate 2% among 5,900 | AID 1893, 2009; in the data active = percent response mostly above about 71%, no sharp cut-off; inactive = mostly below about 38%;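 also: higher means compound restores mutant binding toward wildtype level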
MEKK3-MEK5 inh = MEKK3 wild-type PB1 binding to MEK5, inhibitors, confirmation, biochemical, bead multiplex flow cytometry, single concentration, wildtype | Alexa488-MEK5 binding to MEKK3; active compounds read low | hit rate 1.8% among 5,900 | binding response (% of control), % at 10 µM | shares compounds with MEKK3 PB1 HTS;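 active = binding response below 72% of control, or above a set upper limit, though filed actives all read lower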;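 also: 100% = DMSO only wells and 0% = binding blocked by excess unlabeled MEK5; lower values mean stronger disruption of MEK5 binding to MEKK3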
Active calls of the source: *; i = inactive; ? = inconclusive; . = no result given; ! = a repeat was not active; [ ] = remark or other dose. In the library only some 2.5% were active in any assay of this set; here they are far more common.

SMILES	MEKK3 PB1 HTS	MEKK2 mut-MEK5	MEKK2 WT-MEK5	UBC13 inh	Rce1 inhib	MEKK2wt confirm	MEKK2mut-MEK5	MEKK3-MEK5 inh
CS(=O)(=O)N1CCN(c2ccc(NC(=O)c3cccnc3Cl)cc2)CC1	1.0*[inhibitor]	-20	-3.0*[inhibitor]	-17	i	96	-7	84
CCN(c1ccccc1)S(=O)(=O)c1cc(C(=O)Nc2ccccc2Cl)ccc1F	66*[inhibitor]	1	100	-2	i	92	-3	100
Cc1cccc(NC(=S)N/N=C/c2ccc([N+](=O)[O-])s2)c1	86	-7	50*[inhibitor]	-92	i	63	-23	91
CCOC(=O)c1c(C)n(-c2ccc(C)cc2)c2ccc(O)c(CN(C)C)c12	113	30	138*	19	i	118	8	103
O=C(CSCc1ccc(Br)cc1)N=Nc1c(O)[nH]c2ccccc12	146*	1	112	-4	i	105	4	101
C/[N+]([O-])=C\c1cccc(OCCN2CCN(c3ncc(C(F)(F)F)cc3Cl)CC2)c1	103	4	105	0	i	.	.	.
CCc1ccccc1N1CC(C(=O)Nc2cc(C)on2)CC1=O (stereo unspecified)	94	-6	95	-3	i	.	.	.
FC(F)(F)c1nnc2ccc(Sc3ccccn3)nn12	1.0*[inhibitor]	-28	.	-4	.	95	-8	95
O=C(O)c1ccc(CN2C(=O)CSC2=S)cc1	124*	5	119	-9	i	98	-4	98
Cc1nc2cc(NC(=O)CCS(=O)(=O)c3ccccc3)ccc2s1	107	11	108	9	i	.	.	.
Cn1ccnc1SCC(=O)N1CCN(S(=O)(=O)c2ccccc2)CC1	4.0*[inhibitor]	2	4.0*[inhibitor]	-5	i	99	7	102
COc1ccc(S(=O)(=O)NCCCn2ccnc2)cc1Cl	105	10	109	1	i	.	.	.
CS(=O)(=O)N1CCN(c2ccc(NC(=O)c3ccc(-c4ccc(Cl)cc4)o3)cc2)CC1	100	3	98	14	i	.	.	.
CCS(=O)(=O)N1N=C(c2cccs2)CC1c1cc2cc(C)ccc2nc1Cl (stereo unspecified)	96	5	-9.0*[inhibitor]	-7	i	93	-9	101
O=C(CN1CCCN(S(=O)(=O)c2ccc(Br)cc2)CC1)Nc1ccc2c(c1)OCO2	1.0*[inhibitor]	-9	0.0*[inhibitor]	-8	i	105	-2	97
COc1ccc(C2=NOC(C)(c3nnc(-c4ccc(F)cc4)o3)C2)cc1 (stereo unspecified)	81*[inhibitor]	-2	96	8	i	97	-10	95
Cc1cccc(N2CCN(C(=S)Nc3ccc4nc(N5CCN(C)CC5)cc(C)c4c3)CC2)c1C	30*[inhibitor]	-39	47*[inhibitor]	.	i	94	-20	75
CCOc1ccc2nc3cc(NCc4ccc(OC)cc4)ccc3c(N)c2c1	82*[inhibitor]	139*	163*	38	i	220*	170*	98
Cc1ccc(CNC(=O)c2ccc3nc4[nH]c5ccccc5c4nc3c2)cc1	72*[inhibitor]	-1	97	.	i	91	-3	97
O=C(NCCCO)C(=O)NCC1OCCCN1S(=O)(=O)c1cccs1 (stereo unspecified)	100	8	107	-1	i	.	.	.
Cc1cccc2sc(NC(=O)CN3C(=O)C4CC=CCC4C3=O)nc12 (stereo unspecified)	148*	8	129	3	i	104	3	108
c1coc(CNc2nc(N3CCCCC3)nc3ccccc23)c1	101	14	120	22	i	.	.	.
CCOc1ccc(NC(=O)COc2nsnc2N2CCCCC2)cc1	89	-6	88	11	i	.	.	.
CN(C)/C=N/c1nc2nccc(-c3ccccc3)n2n1	47*[inhibitor]	-16	56	17	i	93	-6	90
CC(=O)c1oc2ccccc2c1NC(=O)CN1CCCCC1	4.0*[inhibitor]	-2	3.0*[inhibitor]	-4	i	105	6	105
SMILES	MEKK3 PB1 HTS	MEKK2 mut-MEK5	MEKK2 WT-MEK5	UBC13 inh	Rce1 inhib	MEKK2wt confirm	MEKK2mut-MEK5	MEKK3-MEK5 inh
O=C(COC(=O)Cc1cccc(F)c1)NC(=O)NC1CCCCC1	.	.	.	7	.	.	.	.
COc1cc(NC(=O)C2CCN(S(=O)(=O)c3cccnc3)CC2)cc(OC)c1OC	115	25*	114	-4	i	104	10	108
CCOC(=O)C1C(=O)C=C(c2ccc(C)cc2)CC1c1ccccc1 (stereo unspecified)	118	2	105	14	i	.	.	.
CCOc1ccccc1NC(=O)CC1SC(=N)N(c2ccccc2)C1=O (stereo unspecified)	139*	0	112	1	.	107	6	108
COCCNc1nnc(SCC(=O)Nc2cc(-c3ccccc3)nn2-c2ccccc2)s1	68*[inhibitor]	-1	100	17	i	127	8	104
Cc1cc(-c2ccc(Cl)cc2)n2ncnc2n1	50*[inhibitor]	-39	59	0	i	101	-3	95
CC1Cc2ccccc2N1C(=O)CO/N=C/c1ccccc1OC(F)F (stereo unspecified)	10*[inhibitor]	0	98	-3	i	101	0	102
Cc1cccc(C)c1OCC(=O)N=Nc1c(O)[nH]c2ccc(Br)cc12	.	.	.	-15	i	.	.	.
CCc1ccc(OCC(=O)N2CCN=C2c2ccccc2)cc1	100	5	105	-12	i	.	.	.
Cc1ccc(S(=O)(=O)N2CCCC2C(=O)NCc2ccncc2)cc1 (stereo unspecified)	101	5	106	2	i	.	.	.
CC(=O)Nc1ccc(NC(=O)C(=O)c2cn(CC(=O)N3CCCC3)c3ccccc23)cc1	95	-3	95	-8	i	.	.	.
COCc1cc(N2CCOCC2)nc(-c2ccccc2)n1	101	-2	95	-3	i	.	.	.
CC(NS(=O)(=O)/C=C/c1ccccc1)C(=O)NCCc1ccc(S(N)(=O)=O)cc1 (stereo unspecified)	100	-6	95	-4	i	.	.	.
O=C(CSc1ccc(Cl)cc1)Nc1ccc(C2SCCS2)cc1	103	1	104	6	i	.	.	.
C#CCOCCOCCOCCNc1nc(N2CCN(C(=O)[C@H](CCC(=O)O)n3cc(C(N)Cc4ccc(O)cc4)nn3)CC2)nc(N2CCN(C(=O)[C@H](Cc3ccc(O)cc3)n3cc(C(N)CC(C)C)nn3)CC2)n1 (stereo partly specified)	108	3	?	-13	i	.	.	.
